Compounds with a hit are over-represented: about 12% of the library has one in this group of screens.
HCV inhibitor – qHTS Assay for Inhibitors of Hepatitis C Virus (HCV); Huh7.5.1 HCVcc-Cre infection, luciferase reporter, 44 h; Potency, µM (top dose mostly 41.8 µM), actives largely listed as inhibitors; hit rate 3.4% among 340,000; AID 651820, 2012
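Whole-lifecycle infectious HCVcc-Cre system; cells 1,000/well, compound then virus (~0.5 moi) added 4 h after plating, 44 h culture. Luciferase read 15 sec following 15 min substrate incubation, room temp.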
Pf growth 96h – Primary qHTS for delayed death inhibitors of the malarial parasite plastid, 96 hour incubation | P. falciparum luciferase reporter growth, 96 h | Potency, µM (highest dose often 28.7 µM), most hits filed as inhibitors | hit rate 6.9% among 320,000 | AID 504834, 2011
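96 h incubation, 37 C, 5% CO2, of luciferase-reporter P. falciparum-infected RBCs (2% hematocrit, 0.05% parasitemia final) with test compounds; endpoint luminescence.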
NS1 function inh – qHTS Assay for Inhibitors of Influenza NS1 Protein Function; hit rate 0.4% among 270,000; Potency, µM (titrated, usually from 46.1 µM); calls by dose curve; note: actives are rising curves; nearly all actives have a fitted effect of over 50% in size
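OD600 was taken as the measure of yeast growth restored by compound in an NS1-expressing S. cerevisiae strain. Cells had been washed out of glucose medium and diluted 1:100 into galactose -URA medium, pH 6.0.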
SARS PLP yeast – qHTS of Yeast-based Assay for SARS-CoV PLP. Potency, µM (doses to about 32.9 µM), usual class: activators. S. cerevisiae expressing SARS-CoV PLpro, growth rescue. hit rate 0.19% among 330,000. AID 485353, 2010; calls by dose curve; note: nearly all actives have a fitted effect of over 55% in size
AMA1-RON2 inh – qHTS for Inhibitors of AMA1-RON; Towards Development of Antimalarial Drug Lead: Primary Screen; AID 720542, 2013; Potency, µM (highest dose often 58.2 µM), usual class: inhibitors; hit rate 0.2% among 360,000; AlphaScreen AMA1-biotinylated RON2 peptide binding; note: nearly all actives have a fitted effect of over 45% in size
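AMA1 (3D7) with his tag at 25 nM final met compounds first, then biotinylated RON2 peptide at 25 nM; detection used donor plus acceptor beads, 10 µg/mL apiece, read by AlphaScreen after 30 min at room temperature.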
Pf growth 48h – Primary qHTS for delayed death inhibitors of the malarial parasite plastid, 48 hour incubation. P. falciparum luciferase growth in erythrocytes, 48 h. Potency, µM (highest dose often 28.7 µM), usual class: inhibitors. hit rate 5.9% among 310,000
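Luciferase-expressing P. falciparum in infected erythrocytes (2% hematocrit, 0.1% parasitemia final) in RPMI 1640/0.5% Albumax were exposed to compound for 48 hours at 37 C, 5% CO2; growth read as luminescence.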
Each line names hits and unclear results; the compound was inactive in the other large screens. Unless noted, calls come from the whole dose curve; as a rule, active = well fitted curve in the direction sought with a large enough effect; inconclusive = small, poorly fitted or top-dose-only effect, or another doubt; inactive = no such curve, though single readings can be large; an effect the other way counts as inactive or inconclusive.

Cc1cccc(Oc2ccc(NC(=O)C3=CC=CN4CCS(=O)(=O)N=C34)cc2)c1	Pf growth 96h 12µM, Pf growth 48h inconclusive (no result: NS1 function inh)
CCCN(CCC)C(=O)CSc1nc2ccccc2c(=O)n1CC1COc2ccccc2O1 (stereo not drawn)	HCV inhibitor inconclusive, Pf growth 48h inconclusive
C[n+]1c(/C=C\c2ccc(O)c3ncccc23)[se]c2ccccc21	none (no result: HCV inhibitor, Pf growth 96h, SARS PLP yeast, AMA1-RON2 inh, Pf growth 48h)
Cc1ccc(S(=O)(=O)N2CCCCC2)cc1NC(=S)NC(=O)c1ccco1	HCV inhibitor inconclusive, Pf growth 96h 4.15µM, Pf growth 48h inconclusive
Cc1cc(C2=NNC(=NC3CCCCC3)SC2)c(C)n1-c1c(C)n(C)n(-c2ccccc2)c1=O	Pf growth 96h 13.1µM, Pf growth 48h 6.57µM (no result: NS1 function inh)
CCOC(=O)[C@H]1[C@H]2COc3ccc(Br)cc3[C@@H]2N2C(=O)c3ccc(Cl)cc3NC(=O)[C@@]12C	Pf growth 96h inconclusive, Pf growth 48h 9.3µM (no result: NS1 function inh)
O=C(NCCOc1ccccc1)c1cc(C(=O)NCCOc2ccccc2)cc([N+](=O)[O-])c1	HCV inhibitor inconclusive, Pf growth 96h inconclusive, NS1 function inh inconclusive, Pf growth 48h 12µM
O=C(COC(=O)C12CC3CC(CC(Br)(C3)C1)C2)Nc1ccc2[nH]c(=O)[nH]c2c1	none (no result: NS1 function inh)
Cc1ccc(/C=C/S(=O)(=O)NCCC(=O)NCc2ccc(F)cc2)cc1	Pf growth 48h inconclusive (no result: NS1 function inh)
C=CCC[C@H](Cc1ccc(F)cc1)C(=O)OC[C@@H](Cc1c[nH]c2ccccc12)NC(=O)[C@@H](CC=C)CC(=O)NCCO	HCV inhibitor inconclusive (no result: Pf growth 96h, NS1 function inh, Pf growth 48h)
Cc1ccc(NC(=O)c2cccc3c2C(=O)N(C2CCCCC2)C3)cc1	Pf growth 96h 12µM, SARS PLP yeast inconclusive
Cc1ccccc1C1C(C#N)=C2NC(=O)c3c(sc4c3CCCCC4)N2C2=C1C(=O)CC(C)(C)C2 (stereo not drawn)	Pf growth 48h inconclusive (no result: HCV inhibitor, AMA1-RON2 inh)
CCCCn1c(SCC(=O)NCc2ccco2)nc2ccc(N3CCOCC3)cc2c1=O	HCV inhibitor inconclusive, Pf growth 48h 15µM
O=C(Nc1cccc(NC(=O)c2ncn[nH]2)c1)c1cccc(Cl)c1	Pf growth 96h inconclusive (no result: NS1 function inh)
CC(C)(CC(=O)O)CC(=O)N1CCN(c2nc3cc(Cl)ccc3s2)CC1	none
CC(C)Oc1ccc(S(=O)(=O)N2CCOCC2)cc1NC(=O)C1CCC1	Pf growth 96h inconclusive (no result: NS1 function inh)
Cc1ccc(S(=O)(=O)N2CCOCC2)cc1NC(=O)COC(=O)c1ccc(OCc2c(C)noc2C)cc1	Pf growth 96h inconclusive, SARS PLP yeast inconclusive, Pf growth 48h 13.1µM
Cc1cc(C(=O)CSc2n[nH]c(N)n2)c(C)n1-c1ccc2c(c1)OCO2	HCV inhibitor inconclusive, Pf growth 96h 12µM
Cc1oc(C(C)(C)C)cc1C(=O)NCc1ccc2c(c1)OCO2	none
CN(C)C(=O)CSc1nnc(-c2ccc(S(=O)(=O)N3CCCC3)cc2)n1C	none
O=[N+]([O-])c1ccc(C(O)C[n+]2ccccc2)cc1 (stereo not drawn)	Pf growth 96h 7.4µM
CCCCCCN(C(=O)CCCCCN1C(=O)NC(c2ccc(C(C)(C)C)cc2)C(C(=O)OCc2ccccc2)=C1C)C(C(=O)NCCCC)c1ccc(OCC(=O)OC)c(C(=O)OC)c1 (stereo not drawn)	Pf growth 96h 2.08µM, NS1 function inh 8.91µM, Pf growth 48h 2.08µM (no result: HCV inhibitor, AMA1-RON2 inh)
CC(=O)Nc1c(C(=O)c2ccc(F)cc2)oc2ccccc12	none
CCOC(=O)c1[nH]c2c(c1C)C(=O)CC(c1ccc(OC)c(OC)c1)C2 (stereo not drawn)	HCV inhibitor inconclusive, Pf growth 48h inconclusive
FC(F)(F)c1cc(C(F)(F)F)c2ccc(N/N=C/c3cccc(Cl)c3)nc2n1	none (no result: HCV inhibitor, AMA1-RON2 inh)
COc1cc(/C=C/C(=O)OCC(=O)Nc2c(C)n(C)n(-c3ccccc3)c2=O)ccc1O	none
COc1ccc(CCNC(=O)c2sc(=S)n(C)c2N)cc1	Pf growth 96h 1.85µM
CCN(CC)S(=O)(=O)c1ccc2[nH]cc(C(=O)NCCCN3CCCCC3C)c(=O)c2c1 (stereo not drawn)	Pf growth 48h 10µM (no result: Pf growth 96h)
CCOC(=O)c1c(-c2ccc(C)o2)csc1NC(=S)NC(=O)c1ccccc1Br	HCV inhibitor inconclusive, Pf growth 96h 7.38µM, NS1 function inh inconclusive, Pf growth 48h 13.1µM
Cc1ccc(-c2cnc(NC(=O)CCC(=O)N3CCCCC3)n2C)cc1	Pf growth 96h 12µM
CCOC(=O)c1c(CC(C)C)csc1NC(=O)COC(=O)c1ccc(O)cc1	HCV inhibitor inconclusive, Pf growth 96h 9.28µM, Pf growth 48h inconclusive (no result: NS1 function inh)

Screening results as filed in PubChem BioAssay.
